The values that follow come from PubChem BioAssay (EPA / NIEHS).

Usually AC50 stands for the midpoint of the concentration-response curve, whichever way the signal moves.

Calls of active or inactive are those of the source. Rule for the calls: active = hit-call score of the fitted dose curve at least 0.9, where 1 is the maximum; inactive = score below 0.9.

Sequence of Signal transducer and activator of transcription 3 (Homo sapiens) (P40763 whole entry, looked up): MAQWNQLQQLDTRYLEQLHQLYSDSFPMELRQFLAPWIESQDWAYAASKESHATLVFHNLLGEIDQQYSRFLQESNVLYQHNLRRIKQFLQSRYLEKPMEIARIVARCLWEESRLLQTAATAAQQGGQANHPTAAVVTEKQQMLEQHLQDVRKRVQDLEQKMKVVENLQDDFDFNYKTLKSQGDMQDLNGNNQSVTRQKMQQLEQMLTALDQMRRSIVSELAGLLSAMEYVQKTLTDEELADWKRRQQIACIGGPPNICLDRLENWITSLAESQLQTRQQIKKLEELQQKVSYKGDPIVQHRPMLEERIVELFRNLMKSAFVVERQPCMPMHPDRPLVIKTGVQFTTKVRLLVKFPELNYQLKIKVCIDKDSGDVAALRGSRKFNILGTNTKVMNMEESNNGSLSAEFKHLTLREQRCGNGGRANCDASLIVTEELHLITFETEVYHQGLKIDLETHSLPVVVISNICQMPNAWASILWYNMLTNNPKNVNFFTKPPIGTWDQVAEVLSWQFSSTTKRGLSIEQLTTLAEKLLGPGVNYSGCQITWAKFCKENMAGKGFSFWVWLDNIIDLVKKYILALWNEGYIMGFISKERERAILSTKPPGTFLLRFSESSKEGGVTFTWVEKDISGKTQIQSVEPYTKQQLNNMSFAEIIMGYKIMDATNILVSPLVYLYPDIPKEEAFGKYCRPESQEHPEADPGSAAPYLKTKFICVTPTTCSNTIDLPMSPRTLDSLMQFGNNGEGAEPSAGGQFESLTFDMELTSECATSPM
Sequence of Transcription factor Sp1 (Homo sapiens) (P08047 whole entry, looked up): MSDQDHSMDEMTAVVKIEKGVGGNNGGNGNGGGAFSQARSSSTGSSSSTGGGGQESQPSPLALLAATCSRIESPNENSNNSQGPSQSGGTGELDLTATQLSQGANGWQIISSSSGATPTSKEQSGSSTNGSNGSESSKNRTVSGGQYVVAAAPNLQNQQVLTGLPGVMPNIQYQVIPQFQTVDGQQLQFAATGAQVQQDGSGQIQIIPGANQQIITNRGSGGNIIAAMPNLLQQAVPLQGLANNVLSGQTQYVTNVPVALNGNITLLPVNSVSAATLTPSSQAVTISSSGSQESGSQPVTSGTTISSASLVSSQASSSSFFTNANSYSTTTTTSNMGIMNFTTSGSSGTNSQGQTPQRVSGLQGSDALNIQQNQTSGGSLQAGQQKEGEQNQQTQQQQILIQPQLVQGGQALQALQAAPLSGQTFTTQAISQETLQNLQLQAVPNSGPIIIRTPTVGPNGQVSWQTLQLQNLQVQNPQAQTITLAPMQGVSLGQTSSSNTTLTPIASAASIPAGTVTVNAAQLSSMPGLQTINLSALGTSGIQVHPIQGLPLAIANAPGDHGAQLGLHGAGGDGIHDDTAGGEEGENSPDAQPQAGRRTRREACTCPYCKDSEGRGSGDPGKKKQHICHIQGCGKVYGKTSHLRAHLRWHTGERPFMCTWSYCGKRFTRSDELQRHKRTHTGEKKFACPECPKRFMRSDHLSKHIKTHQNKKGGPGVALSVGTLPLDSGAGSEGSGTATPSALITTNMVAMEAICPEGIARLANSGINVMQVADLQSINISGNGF

The target in the first assay is Transcription factor Sp1 (Homo sapiens) (UniProt P08047). Briefly: ATG_Sp1_CIS: Attagene CIS-FACTORIAL HepG2 Assay for human Specificity Protein 1 (Sp1) (AID 2282961). To be noted: HepG2 Sp1 cis-reporter transcription, actives raise or lower the signal. A digest of the protocol:
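After transient transfection of HepG2 cells with cis-promoter reporter units and 24 h chemical treatment, reporter transcripts were quantified by RT-PCR and capillary electrophoresis fluorescence. Gain- and loss-of-signal fitted against DMSO.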
With `NC(=O)C(F)(F)C(F)(F)C(F)(F)C(F)(F)F`, the compound was called inactive.

Regarding `O=P(O)(O)OCCC(F)(F)C(F)(F)C(F)(F)C(F)(F)C(F)(F)C(F)(F)F`, the outcome was inactive.

Turning to `CC(=O)Nc1ccc(N=Nc2cc(C)ccc2O)cc1`, the outcome was inactive.

On to `CCCCCCC(C)OC(=O)CCCCC(=O)OC(C)CCCCCC` (stereo unspecified), for which the compound was called inactive.

For `CC(Cc1ccc(O)c(O)c1)C(C)Cc1ccc(O)c(O)c1` (stereo unspecified), the AC50 is 8.73 µM (active).

Regarding `FC(F)(F)C(F)(F)C(F)(F)C(F)(F)C(F)(F)C(F)(F)C(F)(F)C(F)(F)CCS`, the outcome was inactive.

For `FC(F)(Br)C(F)(F)C(F)(F)C(F)(F)C(F)(F)C(F)(F)Br`, the call was inactive.

Take `OCC(F)(F)C(F)(F)C(F)(F)C(F)(F)C(F)(F)C(F)F`: the call was inactive.

On to `COC(=O)CCC(F)(F)C(F)(F)C(F)(F)C(F)(F)F`, for which the result was inactive.

For the compound `FC(F)(F)C(F)(F)C(F)(F)N(C(F)(F)C(F)(F)C(F)(F)F)C(F)(F)C(F)(F)C(F)(F)F`, the compound was classed as inactive.

Regarding `FC(F)(F)C(F)(F)C(F)(F)C(F)(F)C(F)(F)C(F)(F)C(F)(F)C(F)(F)F`, the compound was classed as inactive.

As to `c1ccc(-c2ccccc2-c2ccccc2)cc1`, the AC50 was 100 µM (active).

Turning to `CCO[Si](CCC(F)(F)C(F)(F)C(F)(F)C(F)(F)C(F)(F)C(F)(F)F)(OCC)OCC`, the compound was classed as inactive.

Consider `FC(F)(I)C(F)(F)C(F)(F)C(F)(F)I`, for which the call was inactive.

On to `CCCCCCCCC(F)(F)C(F)(F)C(F)(F)C(F)(F)C(F)(F)C(F)(F)F`, for which the outcome was inactive.

In the case of `FC(F)(F)C(F)(F)CNCC(F)(F)C(F)(F)F`, the call was inactive.

With `CC/C=C\CCOC(=O)c1ccccc1`, the compound was called inactive.

Regarding `O=S(=O)(OCCOC(F)(F)F)C(F)(F)F`, the compound was classed as inactive.

With `O=S(=O)(O)c1ccc2ccccc2c1`, the compound was classed as inactive.

In the case of `Cc1cccc(N(C)C)c1`, the compound was called inactive.

As for `FC(F)(F)C(F)(F)C(F)(F)CI`, the compound was classed as inactive.

Consider `O=C(O)C(F)(OC(F)(F)C(F)(OC(F)(F)C(F)(OC(F)(F)C(F)(F)C(F)(F)F)C(F)(F)F)C(F)(F)F)C(F)(F)F` (stereo unspecified), for which the compound was called inactive.

Turning to `Nc1ccc(Oc2cccc(Oc3ccc(N)cc3)c2)cc1`, the compound was classed as inactive.

In the case of `FC(F)(F)C(F)(F)C(F)(F)C(F)(F)C(F)(F)C(F)(F)CCS`, the result was inactive.

Take `C=C(C)C(=O)OCC(F)(F)C(F)(F)C(F)(F)F`: the outcome was inactive.

As for `COC(OC(C)=O)c1ccccc1` (stereo unspecified), the compound was called inactive.

Regarding `FC(F)(F)C(F)(F)C(F)(F)C(F)(F)C(F)(F)CCI`, the compound was classed as inactive.

`Nc1ccc([N+](=O)[O-])cc1O`: the result was inactive.

For `C#C[C@]1(O)CC[C@H]2[C@@H]3CCc4cc(OC)ccc4[C@H]3CC[C@@]21C`, the result was inactive.

With `CC(C)=CCCC(C)CCOC(=O)C(C)C` (stereo unspecified), the compound was classed as inactive.

Take `OCC(F)(F)C(F)(F)C(F)(F)C(F)F`: the call was inactive.

On to `CC(CCl)OP(=O)(OC(C)CCl)OC(C)CCl` (stereo unspecified), for which the call was inactive.

Turning to `CC(C)OC(=O)c1ccccc1C(=O)OC(C)C`, the compound was called inactive.

For the compound `FC(F)(F)C(F)(F)C(F)(F)C(F)(F)C(F)(F)C(F)(F)CC1CO1` (stereo unspecified), the outcome was inactive.

System in another assay: not listed separately
Kind of assay: ATG_SREBP_CIS: Attagene CIS-FACTORIAL HepG2 Assay for human Sterol Regulatory Element Binding (SREBP) (AID 2282962). To be noted: HepG2 Attagene cis-factorial SREBP reporter, mRNA; actives raise or lower the signal. Put shortly: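 Endogenous SREBP activity read as cis-element-driven reporter transcript in transiently transfected HepG2, 24 h post-dosing; quantified via RT-PCR plus capillary electrophoresis of fluorescent fragments. Gain or loss of signal fitted relative to DMSO baseline.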
With `NC(=O)C(F)(F)C(F)(F)C(F)(F)C(F)(F)F`, the outcome was inactive.

On to `CC(=O)Nc1ccc(N=Nc2cc(C)ccc2O)cc1`, for which the compound was called inactive.

On to `FC(F)(Br)C(F)(F)C(F)(F)C(F)(F)C(F)(F)C(F)(F)Br`, for which the outcome was inactive.

With `FC(F)(F)C(F)(F)C(F)(F)C(F)(F)C(F)(F)C(F)(F)C(F)(F)C(F)(F)F`, the call was inactive.

Regarding `c1ccc(-c2ccccc2-c2ccccc2)cc1`, the AC50 is 100 µM (active).

In the case of `FC(F)(I)C(F)(F)C(F)(F)C(F)(F)I`, the outcome was inactive.

`FC(F)(F)C(F)(F)CNCC(F)(F)C(F)(F)F`: the outcome was inactive.

For the compound `CC/C=C\CCOC(=O)c1ccccc1`, the call was inactive.

With `O=S(=O)(OCCOC(F)(F)F)C(F)(F)F`, the call was inactive.

For `O=S(=O)(O)c1ccc2ccccc2c1`, the outcome was inactive.

On to `FC(F)(F)C(F)(F)C(F)(F)CI`, for which the result was inactive.

`O=C(O)C(F)(OC(F)(F)C(F)(OC(F)(F)C(F)(OC(F)(F)C(F)(F)C(F)(F)F)C(F)(F)F)C(F)(F)F)C(F)(F)F` (stereo unspecified): the call was inactive.

On to `Nc1ccc(Oc2cccc(Oc3ccc(N)cc3)c2)cc1`, for which the AC50 is 136 µM (active).

Turning to `FC(F)(F)C(F)(F)C(F)(F)C(F)(F)C(F)(F)C(F)(F)CCS`, the compound was classed as inactive.

As to `C=C(C)C(=O)OCC(F)(F)C(F)(F)C(F)(F)F`, the outcome was inactive.

Consider `COC(OC(C)=O)c1ccccc1` (stereo unspecified), for which the compound was called inactive.

For the compound `FC(F)(F)C(F)(F)C(F)(F)C(F)(F)C(F)(F)CCI`, the result was inactive.

`C#C[C@]1(O)CC[C@H]2[C@@H]3CCc4cc(OC)ccc4[C@H]3CC[C@@]21C`: the compound was classed as inactive.

With `CC(C)=CCCC(C)CCOC(=O)C(C)C` (stereo unspecified), the call was inactive.

As for `OCC(F)(F)C(F)(F)C(F)(F)C(F)F`, the result was inactive.

With `CC(CCl)OP(=O)(OC(C)CCl)OC(C)CCl` (stereo unspecified), the compound was called inactive.

As for `CC(C)OC(=O)c1ccccc1C(=O)OC(C)C`, the result was inactive.

As for `FC(F)(F)C(F)(F)C(F)(F)C(F)(F)C(F)(F)C(F)(F)CC1CO1` (stereo unspecified), the compound was called inactive.

A further assay concerns the target Signal transducer and activator of transcription 3 (Homo sapiens) (UniProt P40763). Briefly: ATG_STAT3_CIS: Attagene CIS-FACTORIAL HepG2 Assay for human Signal Transducer and Activator of Transcription 3 (STAT3) (AID 2282963). To be noted: HepG2, Attagene cis-factorial STAT3 reporter transcription; actives raise or lower the signal. Put shortly:
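Readout is reporter transcript quantified by RT-PCR and capillary electrophoresis, with 6-FAM primer extension and HpaI digestion. Total RNA is taken 24 h after dosing transiently transfected HepG2 carrying cis-regulated reporter units. Bidirectional fit against DMSO.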
`NC(=O)C(F)(F)C(F)(F)C(F)(F)C(F)(F)F`: the result was inactive.

For the compound `O=P(O)(O)OCCC(F)(F)C(F)(F)C(F)(F)C(F)(F)C(F)(F)C(F)(F)F`, the result was inactive.

For `CC(=O)Nc1ccc(N=Nc2cc(C)ccc2O)cc1`, the call was inactive.

With `CCCCCCC(C)OC(=O)CCCCC(=O)OC(C)CCCCCC` (stereo unspecified), the outcome was inactive.

With `CC(Cc1ccc(O)c(O)c1)C(C)Cc1ccc(O)c(O)c1` (stereo unspecified), the outcome was inactive.

Regarding `FC(F)(F)C(F)(F)C(F)(F)C(F)(F)C(F)(F)C(F)(F)C(F)(F)C(F)(F)CCS`, the result was inactive.

On to `FC(F)(Br)C(F)(F)C(F)(F)C(F)(F)C(F)(F)C(F)(F)Br`, for which the compound was classed as inactive.

Turning to `OCC(F)(F)C(F)(F)C(F)(F)C(F)(F)C(F)(F)C(F)F`, the compound was called inactive.

Regarding `COC(=O)CCC(F)(F)C(F)(F)C(F)(F)C(F)(F)F`, the outcome was inactive.

As to `FC(F)(F)C(F)(F)C(F)(F)N(C(F)(F)C(F)(F)C(F)(F)F)C(F)(F)C(F)(F)C(F)(F)F`, the call was inactive.

As for `FC(F)(F)C(F)(F)C(F)(F)C(F)(F)C(F)(F)C(F)(F)C(F)(F)C(F)(F)F`, the result was inactive.

Take `c1ccc(-c2ccccc2-c2ccccc2)cc1`: the compound was classed as inactive.

For `CCO[Si](CCC(F)(F)C(F)(F)C(F)(F)C(F)(F)C(F)(F)C(F)(F)F)(OCC)OCC`, the call was inactive.

Take `FC(F)(I)C(F)(F)C(F)(F)C(F)(F)I`: the outcome was inactive.

For `CCCCCCCCC(F)(F)C(F)(F)C(F)(F)C(F)(F)C(F)(F)C(F)(F)F`, the outcome was inactive.

On to `FC(F)(F)C(F)(F)CNCC(F)(F)C(F)(F)F`, for which the call was inactive.

In the case of `CC/C=C\CCOC(=O)c1ccccc1`, the compound was called inactive.

On to `O=S(=O)(OCCOC(F)(F)F)C(F)(F)F`, for which the call was inactive.

For the compound `O=S(=O)(O)c1ccc2ccccc2c1`, the outcome was inactive.

`Cc1cccc(N(C)C)c1`: the compound was classed as inactive.

For `FC(F)(F)C(F)(F)C(F)(F)CI`, the outcome was inactive.

Turning to `O=C(O)C(F)(OC(F)(F)C(F)(OC(F)(F)C(F)(OC(F)(F)C(F)(F)C(F)(F)F)C(F)(F)F)C(F)(F)F)C(F)(F)F` (stereo unspecified), the result was inactive.

For the compound `Nc1ccc(Oc2cccc(Oc3ccc(N)cc3)c2)cc1`, the concentration at half-maximal activity (AC50) is 173 µM (active).

As for `FC(F)(F)C(F)(F)C(F)(F)C(F)(F)C(F)(F)C(F)(F)CCS`, the compound was classed as inactive.

On to `C=C(C)C(=O)OCC(F)(F)C(F)(F)C(F)(F)F`, for which the compound was called inactive.

Regarding `COC(OC(C)=O)c1ccccc1` (stereo unspecified), the compound was classed as inactive.

Take `FC(F)(F)C(F)(F)C(F)(F)C(F)(F)C(F)(F)CCI`: the result was inactive.

Turning to `Nc1ccc([N+](=O)[O-])cc1O`, the outcome was inactive.

With `C#C[C@]1(O)CC[C@H]2[C@@H]3CCc4cc(OC)ccc4[C@H]3CC[C@@]21C`, the compound was called inactive.

In the case of `CC(C)=CCCC(C)CCOC(=O)C(C)C` (stereo unspecified), the compound was classed as inactive.

For the compound `OCC(F)(F)C(F)(F)C(F)(F)C(F)F`, the compound was called inactive.

Consider `CC(CCl)OP(=O)(OC(C)CCl)OC(C)CCl` (stereo unspecified), for which the compound was called inactive.

Turning to `CC(C)OC(=O)c1ccccc1C(=O)OC(C)C`, the outcome was inactive.

In the case of `FC(F)(F)C(F)(F)C(F)(F)C(F)(F)C(F)(F)C(F)(F)CC1CO1` (stereo unspecified), the result was inactive.
